# Measured values from PMC4336329 (PLoS ONE, 2015).
# About 14,000 (4.5%) of roughly 310,000 compounds showed an effect of 50% or more. The effect is printed as a negative number. This excerpt belongs to a sample that is enriched for strong results.
# Molecular target: human ether-à-go-go-related gene (hERG) potassium channel (human, UniProt Q12809)
# Assay: primary screen, population patch clamp on CHO cells stably expressing hERG; higher = less effect of the substance
# 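Note: peak tail current of the secondary pulse compared with the same well before compound.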
# Sequence of human ether-à-go-go-related gene (hERG) potassium channel (Q12809 whole entry, looked up): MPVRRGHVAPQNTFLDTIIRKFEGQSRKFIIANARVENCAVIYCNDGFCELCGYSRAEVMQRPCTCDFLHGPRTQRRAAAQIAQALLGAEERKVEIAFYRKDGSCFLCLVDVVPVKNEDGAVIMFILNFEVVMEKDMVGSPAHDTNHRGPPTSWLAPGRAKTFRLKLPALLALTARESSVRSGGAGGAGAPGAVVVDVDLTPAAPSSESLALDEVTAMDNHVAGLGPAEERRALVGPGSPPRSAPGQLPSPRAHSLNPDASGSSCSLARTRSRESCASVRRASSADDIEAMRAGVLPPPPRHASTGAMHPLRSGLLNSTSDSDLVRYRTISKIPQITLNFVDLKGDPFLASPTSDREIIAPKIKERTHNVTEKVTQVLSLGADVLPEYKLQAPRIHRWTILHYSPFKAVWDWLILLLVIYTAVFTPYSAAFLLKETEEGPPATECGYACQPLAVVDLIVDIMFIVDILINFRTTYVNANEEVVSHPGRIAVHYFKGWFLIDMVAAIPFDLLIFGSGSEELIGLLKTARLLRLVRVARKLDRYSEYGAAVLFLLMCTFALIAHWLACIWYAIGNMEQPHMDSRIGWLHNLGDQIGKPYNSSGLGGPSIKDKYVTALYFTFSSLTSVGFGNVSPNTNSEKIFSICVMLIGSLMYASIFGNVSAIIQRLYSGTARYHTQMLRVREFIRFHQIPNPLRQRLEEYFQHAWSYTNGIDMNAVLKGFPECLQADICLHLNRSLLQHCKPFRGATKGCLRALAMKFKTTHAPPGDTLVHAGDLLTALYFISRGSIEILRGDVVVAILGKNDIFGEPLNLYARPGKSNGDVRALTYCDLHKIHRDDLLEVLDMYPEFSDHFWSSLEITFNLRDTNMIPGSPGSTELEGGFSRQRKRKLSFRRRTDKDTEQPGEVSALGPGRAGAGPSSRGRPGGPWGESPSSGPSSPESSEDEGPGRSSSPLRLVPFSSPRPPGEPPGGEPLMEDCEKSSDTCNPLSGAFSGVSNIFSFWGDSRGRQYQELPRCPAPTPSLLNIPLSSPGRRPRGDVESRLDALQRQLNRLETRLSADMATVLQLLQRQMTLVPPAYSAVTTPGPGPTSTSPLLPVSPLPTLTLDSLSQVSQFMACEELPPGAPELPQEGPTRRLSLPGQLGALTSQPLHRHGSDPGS
row,SMILES,"hERG current change (%, negative = inhibition) at 10uM [%]"
1,CN(C)C1=NC[C@H](Cc2ccccc2)N1CC1CCCC1,-16.9
2,CCOC(=O)N1CCC(N2Cc3cccc(C(=O)Nc4cc(F)ccc4F)c3C2=O)CC1,-23.1
3,Cc1cc(C)nc(Nc2ncn[nH]2)n1,-73.3
4,Cc1ccc(NC(=O)c2ccco2)cc1NC(=O)CSc1nnc(-c2cccs2)n1C,-38
5,O=C(NCc1cccc(Br)c1)C1CC2Cn3c(nc4ccccc43)C2N1c1ccccc1 (stereo not drawn),-20.5
6,C=CCn1c(SCC(=O)NCC2CCCO2)nc2scc(-c3ccccc3)c2c1=O (stereo not drawn),-15.1
7,CC(C)c1ccc(OCCCCCN2CCOCC2)cc1.O=C(O)C(=O)O,-24.9
8,O=C1N=C(N2CCCC2)S/C1=C\c1cn[nH]c1-c1ccccc1,-4.48
9,CC(=O)Nc1ccc(S(=O)(=O)NCc2ccccn2)cc1,9.6
10,O=C(/C=C/c1ccc([N+](=O)[O-])cc1)N1CCN(S(=O)(=O)c2ccccc2)CC1,-34.1
11,COc1ccc(S(=O)(=O)N2CCCCC2)cc1NC(=O)c1cc([N+](=O)[O-])ccc1N1CCOCC1,-30.4
12,O=C(Cc1ccccc1)Nc1c2c(nn1-c1cccc(Cl)c1)CS(=O)(=O)C2,-76.2
13,CCN1CCN(c2nc3c(C)cccn3c(=O)c2/C=C(\C#N)S(=O)(=O)c2ccccc2)CC1,-15.7
14,CN1CCN(C(=O)c2cc3nc(-c4ccccc4)cc(-c4ccccc4)n3n2)CC1,-38.3
15,CCN(CC(=O)NCc1ccc(Cl)cc1)C(=O)CCOc1ccccc1C,-71
16,CC(C)C1NC(=S)N(Cc2ccccc2)C1=O (stereo not drawn),5.2
17,COc1cccc(NC(=O)c2cc([N+](=O)[O-])ccc2NC(=O)CNCC2CCCO2)c1 (stereo not drawn),-16.4
18,Cc1noc(C)c1COc1ccc(C(=O)OCc2nnc(-c3ccc(Cl)cc3)o2)cc1,10.1
19,CC1CCN(C(=O)C2CCCN(c3ncnc4c3nc3n4CCCCC3)C2)CC1 (stereo not drawn),-41.5
20,O=C1CC2(CCCCC2)Oc2ccc(O)cc21,-11.8
21,CCN(CC)c1nc(N2CCOCC2)nc2ccccc12.Cl,-48.3
22,COc1ccc(CCN(C)C(=O)CCCN2C(=O)c3cccc4cccc(c34)C2=O)cc1OC,-35.5

row,SMILES,"hERG current change (%, negative = inhibition) at 10uM [%]"
1,Cc1cc(=O)[nH]c2nnnn12,4.44
2,Cc1ccc(OCC(=O)Nc2ccc(N3CCN(S(C)(=O)=O)CC3)cc2)cc1,17.4
3,O=C(NCc1ccc(Cl)cc1Cl)Nc1ccccc1,2.75
4,CCOC(=O)C1(Cc2ccccc2)CCN(Cc2cn(CC(=O)OC)c3ccccc23)CC1,-78.1
5,Cc1ccc(SCC(=O)Nc2ccc(N3CCN(C)CC3)c(F)c2)cc1,-64.4
6,O=C(NCCc1cn2ccccc2n1)c1ccc(Br)o1,-28.9
7,Cc1ccc(CSc2nc3ccncc3n2CC(=O)Nc2cc(C)cc(C)c2)cc1,7.38
8,O=c1[nH]c(SCc2ccccc2)nc2ccsc12,5.3
9,Cn1c(SCc2c(F)cccc2Cl)nc2c(c1=O)SCC2,6.6
10,Cc1nc2ccc(NC(=O)Cc3cccc(F)c3)cc2s1,2.56
11,O=C(Nc1nnc(-c2ccncc2)o1)c1ccc2ccccc2c1,-3.08
12,COc1ccc(Cl)cc1S(=O)(=O)N1CCCC(C(=O)NCc2ccncc2)C1 (stereo not drawn),-25.7
13,CCOC(=O)CSC1=NC(=O)/C(=C\c2ccc(OC(C)=O)cc2)S1,13.1
14,Cc1ccccc1CSc1ccc2nnc(-c3ccccn3)n2n1,-81.6
15,CC(=O)Nc1sc2c(c1CN1CCN(c3ccccn3)CC1)CCCC2,-55.3
16,CC(C)(O)[C@H]1Cc2cc3ccc(=O)oc3cc2O1,21.2
17,Cn1c(=O)[nH]c(=O)c2c1nc(N1CCCCC1)n2CC(O)COc1ccc([N+](=O)[O-])cc1 (stereo not drawn),-69.8
18,CCC(CC)C(=O)OCC(=O)Nc1cccc(S(=O)(=O)N(C)c2ccccc2)c1,14.3
19,CCOC(=O)CSc1nnc(Cc2ccccc2)n1-c1ccc(C)cc1,-37.4
20,CCn1c(SCC(N)=O)nnc1-c1ccco1,3.15
21,COc1ccc(-c2csc(NC(=O)c3cc(=O)c4ccccc4o3)n2)cc1OC,4.58
22,COc1ccc(C2c3ccc4ccccc4c3Oc3ncn(CCCO)c(=N)c32)cc1 (stereo not drawn),-71.6

row,SMILES,"hERG current change (%, negative = inhibition) at 10uM [%]"
1,COc1cccc(CN2CCN(c3ncccn3)CC2)c1OC,-3.3
2,CCCNC(=O)NCCc1ccncc1,7.09
3,CCc1nc2ccc(C(=O)N3CCN(c4ccc(Cl)cc4)CC3)cc2nc1CC,-6.46
4,COc1ccc(C(c2nnnn2Cc2cccs2)N2CCN(c3ccccc3)CC2)cc1OC (stereo not drawn),-63.5
5,COc1ccc(C2CC(c3ccc(Br)cc3)=NN2C(=O)CCC(=O)O)cc1OC (stereo not drawn),9.97
6,CC(=O)N1CCC(=NNc2ccc(S(=O)(=O)N3CCOCC3)cc2[N+](=O)[O-])CC1,-18.2
7,Cc1cccn2c(=O)c(/C=C(\C#N)C(=O)NCc3ccco3)c(N3CCCCC3)nc12,-37.8
8,Cc1ccc(C)n1-c1ccc(C(=O)NC2CCN(Cc3ccccc3)CC2)cc1,-65.5
9,Cc1cc(C)nc(-n2nc(C)cc2NC(=O)CN2CCCC(C)C2)n1 (stereo not drawn),-56
10,CN1CCc2nc(SCc3ccccc3Br)c(C#N)cc2C1,-28.2
11,FC(F)(F)Oc1ccc(NC(=S)NCc2ccccc2)cc1,4.62
12,COc1cc(/C=N/Nc2ccccn2)ccc1OCC(C)C,27.5
13,O=C(c1cc(Cl)ccc1Cl)N1CCN(Cc2ccccc2)CC1,5.54
14,COc1ccc(OCc2cccc(C(=O)N3CCCC3)c2)cc1,-3.08
15,NC(=O)C1(N2CCCCC2)CCN(CC(=O)Nc2cc(Cl)ccc2Cl)CC1,-72
16,O=C1N(Cc2cccc(Cl)c2)C[C@@H]2C[C@@H](c3cccn3-c3cccnc3)N3CCC[C@@]123,-35.7
17,O=C(CN1C(=O)NC2(CCCC2)C1=O)N1CCN(C(=O)c2ccco2)CC1,4.41
18,COc1cc2c(cc1OC)C(COc1ccc([N+](=O)[O-])cc1)N(C(C)=O)CC2 (stereo not drawn),-77.4
19,Nc1nc(COC(=O)c2ccc3c(c2)OCCO3)nc(Nc2ccccc2)n1,10.2
20,S=C(NCCc1ccccc1)N1CCCCC1,14.4
21,COc1ccc(NC(=O)Cn2c(=O)cnc3ccccc32)cc1S(=O)(=O)N1CCCCC1,-10.9
22,OCC1(Cc2ccccc2)CCN(Cc2cnn(-c3ccccc3F)c2)CC1,-41.9

row,SMILES,"hERG current change (%, negative = inhibition) at 10uM [%]"
1,COc1ccc(NC(=O)C2CCN(S(=O)(=O)c3c(C)noc3/C=C/N(C)C)CC2)cc1,-15.3
2,Cc1c(C(=O)c2ccccc2C(=O)O)sc2ccccc12,15
3,COCCCNC(=O)c1cc(Sc2nnc(C)s2)nc2ccccc12,2.3
4,O=C(NC1CCCCC1)c1cc(-c2ccc(O)cc2)on1,0.886
5,S=C(NCc1ccc(Cl)c(Cl)c1)Nc1ccc2c(c1)OCO2,-6.19
6,Cc1sc2ncnc(Sc3nc4ccccc4s3)c2c1C,5.53
7,Cc1ccccc1NC(=O)CCC(=O)N/N=C/c1c[nH]c2ccccc12,2.16
8,CCOc1ccc(N2C(=O)CC(NC3CCN(C(=O)c4cccs4)CC3)C2=O)cc1 (stereo not drawn),-24.7
9,Cc1cc(C)c2c(=O)[nH]n(C3CC(C)N(C)CC3C)c2n1 (stereo not drawn),4.5
10,CCn1c(NCc2cc(OC)ccc2OC)nc2ccccc21,-22.8
11,c1ccc(-c2nc(C3CCCCC3)no2)cc1,-0.00972
12,O=C(O)COCC(=O)N1CCCN(c2nccc(C(F)(F)F)n2)CC1,17.7
13,COc1cc(CN2CCC(C)CC2)ccc1OCc1ccccc1.O=C(O)C(=O)O,-52.9
14,CCN(CC)C(=O)CC(c1ccc2c(c1)OCO2)c1c(OC)cc(OC)c2c(-c3ccccc3)cc(=O)oc12 (stereo not drawn),5.08
15,O=C(Nc1ccc2ncccc2c1)c1cc(Cl)ccc1Cl,12.6
16,O=C(C1=C[C@@H](c2coc3ccccc3c2=O)C[C@@H](OCc2ccc(CO)cc2)O1)N1CCN(Cc2ccccc2)CC1,-48
17,CN(C)N1C(N)=C(C#N)C(c2cccnc2)C2=C1CCCC2=O (stereo not drawn),-9.73
18,CS(=O)(=O)c1ccc(Cl)c(NC(=O)COC(=O)c2cccc(S(=O)(=O)N3CCCC3)c2)c1,-51.5
19,COc1ccc(CNC(=O)c2coc(=O)c3ccccc23)cc1,-27.3
20,N/C(=N\OC(=O)Nc1ccccc1)c1ncc([N+](=O)[O-])s1,-2.31
21,Cc1ccc(NC(=O)C2CCCN(c3ncnc4c3nc3n4CCCCC3)C2)nc1 (stereo not drawn),-62.5
